Here are results for 23 compounds from PubChem BioAssay AID1963316 (National Center for Advancing Translational Sciences (NCATS), 2024).

Inconclusive results are not listed. Where a call stands in place of a potency, no number is given. Calls of active or inactive are those of the source. Calls follow the shape of the full dose curve.

Sequence of Tyrosine-protein kinase ABL1 (Homo sapiens) (P00519 whole entry, looked up): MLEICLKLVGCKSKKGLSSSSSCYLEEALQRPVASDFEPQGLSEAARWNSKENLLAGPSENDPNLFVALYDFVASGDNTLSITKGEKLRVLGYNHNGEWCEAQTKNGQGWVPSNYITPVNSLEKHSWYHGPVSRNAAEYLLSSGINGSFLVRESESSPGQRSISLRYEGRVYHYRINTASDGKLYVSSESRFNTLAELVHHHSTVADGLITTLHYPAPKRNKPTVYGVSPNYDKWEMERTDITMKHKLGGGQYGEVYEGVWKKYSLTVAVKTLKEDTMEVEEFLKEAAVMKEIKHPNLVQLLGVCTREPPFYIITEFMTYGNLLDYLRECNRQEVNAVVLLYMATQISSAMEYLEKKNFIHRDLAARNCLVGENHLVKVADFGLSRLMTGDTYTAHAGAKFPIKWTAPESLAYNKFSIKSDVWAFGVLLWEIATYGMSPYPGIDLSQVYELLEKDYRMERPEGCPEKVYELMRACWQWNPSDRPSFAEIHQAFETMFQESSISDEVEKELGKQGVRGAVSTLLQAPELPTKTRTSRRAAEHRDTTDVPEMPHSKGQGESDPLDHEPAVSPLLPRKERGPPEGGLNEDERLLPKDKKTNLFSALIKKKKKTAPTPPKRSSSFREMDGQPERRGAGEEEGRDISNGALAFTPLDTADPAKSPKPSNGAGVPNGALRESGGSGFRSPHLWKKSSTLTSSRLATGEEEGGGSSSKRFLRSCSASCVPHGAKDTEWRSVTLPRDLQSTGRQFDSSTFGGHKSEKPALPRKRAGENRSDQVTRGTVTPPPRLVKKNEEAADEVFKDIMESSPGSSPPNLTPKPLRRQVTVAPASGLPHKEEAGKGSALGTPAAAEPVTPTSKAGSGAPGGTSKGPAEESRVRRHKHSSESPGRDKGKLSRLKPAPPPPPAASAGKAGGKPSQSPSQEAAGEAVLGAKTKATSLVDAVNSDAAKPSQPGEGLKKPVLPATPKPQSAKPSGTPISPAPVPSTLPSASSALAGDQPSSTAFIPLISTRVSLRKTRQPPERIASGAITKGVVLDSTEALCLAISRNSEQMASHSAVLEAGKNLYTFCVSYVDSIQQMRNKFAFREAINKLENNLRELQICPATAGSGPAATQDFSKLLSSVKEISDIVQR

This assay concerns the target Tyrosine-protein kinase ABL1 (Homo sapiens) (UniProt P00519). The assay can be described thus: ABL1 kinase (ABL1-N-HiBiT) SDR gain of signal screen - plus ATP. The note with it: purified ABL1-N-HiBiT enzyme, HiBiT luminescence with 50 uM ATP, 30 min; series mostly up to 57.5 µM. The gist of the method:
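ABL1-N-HiBiT protein (10 nM final) with 50 uM ATP incubated with compounds for 30 min at RT, protected from light. Nano-Glo HiBiT reagent then added for 10 min; luminescence read on CCD imager, with DMSO neutral and imatinib positive controls.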
Regarding `Cc1c(Cl)cccc1S(=O)(=O)Nc1nc(NCCc2ccccc2)nc2c1CN(Cc1ccccc1)CC2`, the Potency entry was “inactive”.

Take `O=C(NOCC(O)CO)c1cc(Br)c(F)c(F)c1Nc1ccc(I)cc1F` (stereo not drawn): the Potency entry was “inactive”.

Consider `Cc1cc(C)c(/C=C2\C(=O)Nc3ccccc32)[nH]1`, for which the Potency entry was “inactive”.

On to `CC[C@@](C)(Nc1ccnc(-c2c[nH]c3ncccc23)n1)C(=O)NCC(F)(F)F`, for which the Potency is 11.2 µM (active).

On to `Cc1[nH]c2ccccc2c1C1=C(NCCc2ccc(F)cc2)C(=O)N(C)C1=O`, for which the Potency result was “inactive”.

As to `COc1ccc(CNC(=O)Nc2ncc([N+](=O)[O-])s2)cc1`, the Potency entry is “inactive”.

On to `N#Cc1ccc2ncnc(NCCc3ccccc3)c2c1`, for which the Potency result was “inactive”.

Regarding `CN1CCN(CCOc2cc(OC3CCOCC3)c3c(Nc4c(Cl)ccc5c4OCO5)ncnc3c2)CC1`, the Potency is 0.0839 µM (active).

For `Cn1cc(-c2cc3c(N4CCN(c5ncc([C@@](C)(N)c6ccc(F)cc6)cn5)CC4)ncnn3c2)cn1`, the Potency was 10.3 µM (active).

Consider `Cc1[nH]c(/C=C2\C(=O)Nc3ccc(S(=O)(=O)Cc4c(Cl)cccc4Cl)cc32)c(C)c1C(=O)N1CCC[C@@H]1CN1CCCC1`, for which the Potency result is “inactive”.

As to `Cc1cc(O)c2c(c1)C(=O)c1cc(O)cc(O)c1C2=O`, the Potency entry was “inactive”.

For the compound `CN1CCN(c2ccc(Nc3ncc4cc(C#N)c(=O)n(C5CCCC5)c4n3)cc2)CC1`, the Potency entry is “inactive”.

Turning to `O=C(NC1CCNCC1)c1[nH]ncc1NC(=O)c1c(Cl)cccc1Cl`, the Potency result is “inactive”.

In the case of `COc1ccc2c(Oc3ccc(NC(=O)c4c(C)n(CC(C)(C)O)n(-c5ccccc5)c4=O)nc3)ccnc2c1`, the Potency entry is “inactive”.

With `Cc1ccc(C(=O)Nc2ccc(CN3CCN(C)CC3)c(C(F)(F)F)c2)cc1C#Cc1cnc2[nH]ncc2c1`, the Potency was 0.0158 µM (active).

In the case of `COc1cc(N2CCC(N3CCN(C)CC3)CC2)ccc1Nc1ncc(Cl)c(Nc2ccccc2P(C)(C)=O)n1`, the Potency was 3.15 µM (active).

Take `CNC(=O)c1ccccc1Nc1nc(Nc2ccc(N3CCOCC3)cc2OC)ncc1Cl`: the Potency entry is “inactive”.

With `CCN1CCN(Cc2ccc(NC(=O)c3ccc(C)c(NC(=O)c4cncc(-c5cccs5)c4)c3)cc2C(F)(F)F)CC1`, the Potency entry was “inactive”.

Regarding `CCN(CC)CCOc1ccc(Nc2ncc3cc(-c4c(Cl)cccc4Cl)c(=O)n(C)c3n2)cc1`, the Potency entry is “inactive”.

In the case of `Cc1ccc(-n2nc(C(C)(C)C)cc2NC(=O)NCc2cc(F)ccc2Oc2ccc3c(cnn3CCO)c2)cc1`, the Potency was 0.375 µM (active).

With `COc1ccc(-n2c(SCC#N)nc3sc4c(c3c2=O)CCCC4)cc1`, the Potency result was “inactive”.

Consider `O=C(Nc1cc(C(F)(F)F)ccc1N1CCCCC1)c1ccncc1`, for which the Potency entry was “inactive”.

Regarding `COc1cc2ncnc(Oc3cccc(NC(=O)Nc4cc(C(C)(C)C(F)(F)F)on4)c3)c2cc1OC`, the Potency was 1.41 µM (active).
